In the supplement of paper PMC6522484:
± gives the standard deviation of the averaged measurements.

System: DLD1
Test: cell viability (CellTiter-Glo) relative to plate median (fraction of plate median); higher = more viable cells
Conditions: 5 µM; treatment time 24 h; reporter: 7TFP
Method in brief: (§1)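 Luminescence, normalised well by well to the plate median, is tabulated as a mean of independent replicates. There were two replicates, run on colorectal cancer lines stably transduced with lentiviral TCF/Wnt firefly luciferase reporters and dosed with library compounds at a final 5 µM for 24 h. Readouts were firefly luciferase or CellTiterGlo on parallel plates.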

Question: For `CC(C)C1NC(=O)C2CCCN2C1=O` (single isomer, unassigned; isomere) [Cyclo(prolylvalyl) (Isomere)], which cell viability is on record?
Answer: 1 ± 0.023

Question: For `COc1c2c(c(O)c3c4c(c(C)cc13)C1OC3(C(OC)OC)OC1C(O[C@H]1C[C@@H](O)[C@@](O)(C(C)=O)[C@H](C)O1)(O4)C3(O)CO)C(=O)C(O)CC2O[C@H]1C[C@@](C)(O)[C@H](OC(C)=O)[C@H](C)O1` (stereo partly drawn) [Trioxacarcin B], which cell viability is on record?
Answer: 1.09 ± 0.29

Question: How did the cell viability turn out when `CO[C@@]12[C@H](COC(N)=O)C3=C(C(=O)C(C)=C(N)C3=O)N1C[C@@H]1N[C@@H]12` was run?
Answer: 1.12 ± 0.057

System: HCT116
Test: as above
Conditions: 5 µM; treatment time 24 h; reporter: TCF4/Wnt
Method in brief: as §1

Question: With `Nc1nc(=O)c2[nH]c(=O)cnc2[nH]1` as the compound, how does the cell viability read?
Answer: 1.06 ± 0.078

Question: `CC#C[C@]1(O)CC[C@H]2[C@@H]3CCC4=CC(=O)CCC4=C3[C@@H](c3ccc(N(C)C)cc3)C[C@@]21C` was tested. Which cell viability did it give?
Answer: 1.04 ± 0.12

Question: How did the cell viability turn out when `CC1(C)C=Cc2cc3ccc(=O)oc3cc2O1` was run?
Answer: 1 ± 0.043

Question: Which cell viability does the source give for `CN(C)CCOc1ccc(/C(=C(/CCCl)c2ccccc2)c2ccccc2)cc1` here?
Answer: 1.02 ± 0.062

Question: For `CC(C)(C)CC(C)(C)c1ccc(O)c(Cc2ccc(Cl)cc2Cl)c1`, which cell viability is on record?
Answer: 1.05 ± 0.05

Question: How did the cell viability turn out when `CC(=O)N[C@@H](CS)C(=O)O` was run?
Answer: 0.988 ± 0.12

Question: Which cell viability does the source give for `Cn1c(=O)c2nc[nH]c2n(C)c1=O` here?
Answer: 1.04 ± 0.021

Question: With `CC(C)CC(NC(=O)OCC1c2ccccc2-c2ccccc21)C(=O)O` (stereo in doubt) as the compound, how does the cell viability read?
Answer: 0.996 ± 0.035

Question: For `C=C1C(=O)[C@]23[C@H](CC[C@@H]1[C@@H]2O)[C@]12CO[C@@]3(O)[C@H](O)[C@H]1C(C)(C)CC[C@@H]2O`, which cell viability is on record?
Answer: 1.12 ± 0.19

Question: With `O=c1cc(CO)occ1O` [Kojic acid (Biofocus)] as the compound, how does the cell viability read?
Answer: 1.02 ± 0.083

Question: With `c1coc(CNc2ncnc3[nH]cnc23)c1` as the compound, how does the cell viability read?
Answer: 0.845 ± 0.17

Question: With `CC(=O)O[C@H]1CC[C@]2(C)C(C[C@@H](OC(C)=O)[C@]3(C)C4=CC(=O)O[C@H](c5ccoc5)[C@@]4(C)CCC23)C1(C)C` (stereo partly drawn) [3-DEOXO-3beta-ACETOXYDEOXYDIHYDROGEDUNIN] as the compound, how does the cell viability read?
Answer: 1.14 ± 0.19

Question: Which cell viability does the source give for `NCCNCCNCCN` here?
Answer: 0.986 ± 0.049

Question: With `CCCc1nn(C)c2c(=O)[nH]c(-c3cc(S(=O)(=O)N4CCN(C)CC4)ccc3OCC)nc12` as the compound, how does the cell viability read?
Answer: 0.981 ± 0.21

Question: With `Oc1c(Cl)cc(Cl)c2cccnc12` as the compound, how does the cell viability read?
Answer: 1.02 ± 0.081

Question: With `CC(C)CCC[C@@H](C)[C@H]1CC[C@H]2[C@@H]3CC(=O)[C@H]4C[C@@H](O)CC[C@]4(C)[C@H]3CC[C@]12C` [5alpha-CHOLESTAN-3beta-OL-6-ONE] as the compound, how does the cell viability read?
Answer: 1.01 ± 0.014

Question: How did the cell viability turn out when `C[C@H](N)[C@H](O)c1cccc(O)c1` was run?
Answer: 0.997 ± 0.075

Question: How did the cell viability turn out when `CC(C(=O)O)c1cccc(Oc2ccccc2)c1` (stereo not drawn) was run?
Answer: 0.98 ± 0.0057

Question: With `Clc1ccc(CSC(Cn2ccnc2)c2ccc(Cl)cc2Cl)cc1` (stereo not drawn) as the compound, how does the cell viability read?
Answer: 0.932 ± 0.14

Question: With `CC(=O)O[C@]1(C(C)=O)CC[C@H]2[C@@H]3C=C(Cl)C4=CC(=O)[C@@H]5C[C@@H]5[C@]4(C)[C@H]3CC[C@@]21C` as the compound, how does the cell viability read?
Answer: 0.96 ± 0.086

Question: How did the cell viability turn out when `CC(=O)OC1CCC2(C)C(=CCC3C2CCC2(C)C(C(C)CCCC(C)C)CCC32)C1` (stereo not drawn) was run?
Answer: 1.05 ± 0.12

Question: `CCC(=O)C1(C)OC1C(C)CC(C)C1OC(=O)CC2(O)CC=C(C)C(O2)/C(C)=C/CCCC(OC2CC(OC(N)=O)C(O)C(C)O2)/C=C/C(C)C(O)C1C` (stereo not drawn) [Irumamycin] was tested. Which cell viability did it give?
Answer: 1.04 ± 0.035

Question: `CC(=O)O[C@@H]1CC2C(C)(CC[C@H](O)C2(C)C)C2CC[C@]3(C)C(=CC(=O)O[C@H]3c3ccoc3)C21C` (stereo partly drawn) [3beta-HYDROXYDEOXODIHYDRODEOXYGEDUNIN] was tested. Which cell viability did it give?
Answer: 0.963 ± 0.081

Question: Which cell viability does the source give for `CCCc1nc(C(C)(C)O)c(C(=O)OCc2oc(=O)oc2C)n1Cc1ccc(-c2ccccc2-c2nnn[nH]2)cc1` here?
Answer: 0.978 ± 0.045

Question: Which cell viability does the source give for `CCOc1ccc(Cc2nccc3cc(OCC)c(OCC)cc23)cc1OCC` here?
Answer: 0.885 ± 0.056

Question: Which cell viability does the source give for `Cc1ccc(Cl)c(Nc2ccccc2C(=O)O)c1Cl` here?
Answer: 1.06 ± 0.086

Question: For `C=C1CC[C@@H]2[C@](C)(CO)[C@H](O)CC[C@@]2(C)[C@@H]1C/C=C1/C(=O)OC[C@H]1O`, which cell viability is on record?
Answer: 0.963 ± 0.052

Question: With `C[C@@H]1O[C@@H](O[C@H]2[C@H](Oc3cc(O)c4c(c3)O[C@H](c3ccc(O)cc3)CC4=O)O[C@H](CO)[C@@H](O)[C@@H]2O)[C@H](O)[C@H](O)[C@H]1O` as the compound, how does the cell viability read?
Answer: 0.916 ± 0.11

Question: Which cell viability does the source give for `c1ccc2c(c1)CCCC2C1=NCCN1` (stereo not drawn) here?
Answer: 1.125 ± 0.0071

Question: `CO/N=C(\C(=O)N[C@@H]1C(=O)N2C(C(=O)OC(C)OC(C)=O)=C(COC(N)=O)CS[C@H]12)c1ccco1` (stereo partly drawn) was tested. Which cell viability did it give?
Answer: 1.05 ± 0.079

Question: Which cell viability does the source give for `CC1=CC(=O)CC(C)(C)C1(O)/C=C/C(C)=C\C(=O)O` (mixture of isomers) [ABSCISIC ACID (cis,trans; )] here?
Answer: 1.1 ± 0.021

Question: Which cell viability does the source give for `O=CN(O)CCCC(NC(=O)C(CO)NC(=O)C1COC(c2ccccc2O)=N1)C(=O)NCCC(=O)NC1CCCN(O)C1=O` (stereo not drawn) [Oxachelin hydrate] here?
Answer: 1.11 ± 0.12

Question: For `Cc1cc(/C=C/c2ccc3cc(N(C)C)ccc3[n+]2C)c(C)n1-c1ccccc1`, which cell viability is on record?
Answer: 0.592 ± 0.17

Question: `CC(C)c1cccc(=O)c(O)c1` was tested. Which cell viability did it give?
Answer: 1.07 ± 0.042

Question: For `CCOC(=O)c1c(C)cc(OC)cc1O`, which cell viability is on record?
Answer: 0.908 ± 0.03

Question: `CC1=C(/C=C/C(C)=C/C=C/C(C)=C/C=C/C=C(C)/C=C/C=C(C)/C=C/C2=C(C)C(=O)[C@@H](O)CC2(C)C)C(C)(C)C[C@H](O)C1=O` was tested. Which cell viability did it give?
Answer: 1.07 ± 0.042

Question: For `CC[C@H]1OC(=O)C[C@@H](O)[C@H](C)[C@@H](O[C@@H]2O[C@H](C)[C@@H](O[C@H]3C[C@@](C)(O)[C@@H](O)[C@H](C)O3)[C@H](N(C)C)[C@H]2O)[C@@H](CC=O)C[C@@H](C)C(=O)/C=C/C(C)=C/[C@@H]1CO[C@@H]1O[C@H](C)[C@@H](O)[C@@H](OC)[C@H]1OC`, which cell viability is on record?
Answer: 1.08 ± 0.021

Question: Which cell viability does the source give for `CC(C)C1NC(=O)C2CCCN2C1=O` (single isomer, unassigned; isomere) [Cyclo(prolylvalyl) (Isomere)] here?
Answer: 0.992 ± 0.054

Question: Which cell viability does the source give for `COc1c2c(c(O)c3c4c(c(C)cc13)C1OC3(C(OC)OC)OC1C(O[C@H]1C[C@@H](O)[C@@](O)(C(C)=O)[C@H](C)O1)(O4)C3(O)CO)C(=O)C(O)CC2O[C@H]1C[C@@](C)(O)[C@H](OC(C)=O)[C@H](C)O1` (stereo partly drawn) [Trioxacarcin B] here?
Answer: 1.11 ± 0.014

Question: For `CO[C@@]12[C@H](COC(N)=O)C3=C(C(=O)C(C)=C(N)C3=O)N1C[C@@H]1N[C@@H]12`, which cell viability is on record?
Answer: 1.01
